The values that follow come from PubChem BioAssay AID651871 (Sanford-Burnham Center for Chemical Genomics, 2012).

Several values for one entry are separate records, joined by “and”; a condition that tells them apart may be missing. Equal entries are not always repeated.

The subject of the test is H9c2. Nature of the test: cardiomyocyte survival under oxidative or metabolic stress – cell-based, panel, H9c2 and HL-1, ATP luminescence, set 2, SAR follow-up (AID 651871).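 Also: cells exposed to stressor for 2 h before ATP readout; reference of the scale not given here.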 As to conditions: H9c2/HL-1 cardiomyocytes, 2-deoxyglucose stress, with 2-deoxyglucose; run 7, at 79 µM (top of the series).
As to `COc1ccc2c(c1OC)C(=O)N1c3ccccc3C(=O)N(Cc3cccc(Cl)c3Cl)C21` (stereo not drawn), the activity (protection/inhibition) is 73.7% and 71.7% and -5.58%.

As for `COc1ccc2nc(-c3cc(OC)c(OC)c(OC)c3)cc(C(=O)NCC(=O)Nc3ccc(C(C)=O)cc3)c2c1`, the activity (protection/inhibition) came out at 66.5%.

`CCOC(=O)c1cccc(NC(=O)CNC(=O)c2cc(-c3cc(OC)c(OC)c(OC)c3)nc3ccccc23)c1`: the activity (protection/inhibition) worked out at 77%.
